Tests used:
Test in all cases: log2 ratio of Biotin-Ahx-Ub-VS probe labelling (fragment/DMSO); higher = less target engagement (more negative = stronger competition), active = hit call of the paper (q ≤ 0.05, log2 ratio ≤ -1)
Conditions in all cases: compound concentration: 200 uM; treatment time: 3 h
OTUD6B = target: T1, OTUD6B (UniProt Q8N6M0)
T1 sequence (whole entry): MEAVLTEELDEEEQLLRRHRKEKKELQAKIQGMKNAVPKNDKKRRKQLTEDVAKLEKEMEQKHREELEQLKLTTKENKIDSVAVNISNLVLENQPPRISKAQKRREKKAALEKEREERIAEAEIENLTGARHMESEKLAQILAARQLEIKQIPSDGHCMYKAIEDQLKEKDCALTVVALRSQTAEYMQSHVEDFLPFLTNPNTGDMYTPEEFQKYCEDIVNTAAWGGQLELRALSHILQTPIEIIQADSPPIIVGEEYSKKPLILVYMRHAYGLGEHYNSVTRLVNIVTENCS
Outline: (§1)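 Fragment (200 µM) or vehicle was incubated for 3 h with triplicate HEK293T lysate samples of 495 µg, which were then treated with Biotin-Ahx-Ub-VS at 0.5 µM final for 1 h. Labelled DUBs were enriched on NeutrAvidin, digested with LysC and trypsin, and analysed by diaPASEF LC-MS/MS. Values are average log2 fragment/vehicle ratios from an unpaired t-test on global-median-normalised Spectronaut label-free quantities, using proteins with ≥2 unique peptides.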

OTUD7B = target: T2, OTUD7B (UniProt Q6GQQ9)
T2 sequence (whole entry): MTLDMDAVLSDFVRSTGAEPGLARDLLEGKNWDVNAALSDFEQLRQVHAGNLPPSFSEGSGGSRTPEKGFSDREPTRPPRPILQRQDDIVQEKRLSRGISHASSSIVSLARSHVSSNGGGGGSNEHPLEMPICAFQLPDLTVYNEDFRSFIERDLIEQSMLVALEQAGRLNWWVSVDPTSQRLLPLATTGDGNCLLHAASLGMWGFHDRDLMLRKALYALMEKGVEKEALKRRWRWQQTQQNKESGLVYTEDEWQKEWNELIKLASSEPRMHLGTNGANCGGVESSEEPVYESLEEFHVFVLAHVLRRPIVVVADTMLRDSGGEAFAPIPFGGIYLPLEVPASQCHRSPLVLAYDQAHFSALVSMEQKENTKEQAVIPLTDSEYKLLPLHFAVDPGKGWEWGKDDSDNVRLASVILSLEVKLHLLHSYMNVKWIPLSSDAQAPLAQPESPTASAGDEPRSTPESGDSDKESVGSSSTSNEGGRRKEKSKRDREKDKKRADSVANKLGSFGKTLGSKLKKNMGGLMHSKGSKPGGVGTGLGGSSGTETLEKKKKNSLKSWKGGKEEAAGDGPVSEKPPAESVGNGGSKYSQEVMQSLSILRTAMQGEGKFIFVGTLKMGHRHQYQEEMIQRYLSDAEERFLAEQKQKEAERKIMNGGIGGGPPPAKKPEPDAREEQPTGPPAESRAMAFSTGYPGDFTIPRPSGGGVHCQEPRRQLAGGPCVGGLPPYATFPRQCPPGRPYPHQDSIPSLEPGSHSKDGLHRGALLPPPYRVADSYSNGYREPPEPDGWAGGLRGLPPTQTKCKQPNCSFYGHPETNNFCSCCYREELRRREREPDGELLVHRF
Outline: as §1

PRPF8 = PRPF8 (UniProt Q6P2Q9)
Outline: as §1

PSMD7 = target: T3, PSMD7 (UniProt P51665)
T3 sequence (whole entry): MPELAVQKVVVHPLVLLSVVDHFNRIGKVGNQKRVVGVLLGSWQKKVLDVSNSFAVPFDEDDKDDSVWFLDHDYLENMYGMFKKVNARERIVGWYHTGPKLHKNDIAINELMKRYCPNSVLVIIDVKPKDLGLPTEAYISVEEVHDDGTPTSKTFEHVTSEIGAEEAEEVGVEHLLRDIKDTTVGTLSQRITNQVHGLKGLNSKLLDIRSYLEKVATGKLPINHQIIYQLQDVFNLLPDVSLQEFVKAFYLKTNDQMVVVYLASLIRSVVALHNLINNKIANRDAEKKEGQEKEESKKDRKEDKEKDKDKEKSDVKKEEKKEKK
Outline: as §1

UCHL1 = UCHL1 (UniProt P09936)
UCHL1, sequence (P09936 whole entry, looked up): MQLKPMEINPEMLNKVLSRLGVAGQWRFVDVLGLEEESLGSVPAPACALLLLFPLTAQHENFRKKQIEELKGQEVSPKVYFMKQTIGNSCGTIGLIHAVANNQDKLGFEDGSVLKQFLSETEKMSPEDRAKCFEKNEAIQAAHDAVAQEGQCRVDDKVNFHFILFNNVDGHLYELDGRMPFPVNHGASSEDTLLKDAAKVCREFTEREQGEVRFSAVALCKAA
Outline: as §1

UCHL3 = target: T4, UCHL3 (UniProt P15374)
T4 sequence (whole entry): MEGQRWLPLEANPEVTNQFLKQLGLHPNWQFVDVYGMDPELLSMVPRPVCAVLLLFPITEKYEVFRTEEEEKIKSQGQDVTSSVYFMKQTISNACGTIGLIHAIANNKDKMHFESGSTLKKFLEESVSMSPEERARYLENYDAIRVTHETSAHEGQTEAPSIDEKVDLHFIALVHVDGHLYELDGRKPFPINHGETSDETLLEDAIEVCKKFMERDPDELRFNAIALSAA
Outline: as §1

UCHL5 = target: T5, UCHL5 (UniProt Q9Y5K5)
T5 sequence (whole entry): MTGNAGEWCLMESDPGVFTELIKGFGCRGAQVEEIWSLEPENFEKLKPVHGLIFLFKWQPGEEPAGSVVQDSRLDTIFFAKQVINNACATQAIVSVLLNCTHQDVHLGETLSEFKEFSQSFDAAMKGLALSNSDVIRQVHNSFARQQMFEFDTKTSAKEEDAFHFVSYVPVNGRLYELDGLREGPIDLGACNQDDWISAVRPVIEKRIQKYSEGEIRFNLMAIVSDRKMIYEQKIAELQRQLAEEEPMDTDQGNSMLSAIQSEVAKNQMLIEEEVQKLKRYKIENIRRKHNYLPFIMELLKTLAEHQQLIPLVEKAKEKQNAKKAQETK
Outline: as §1

USP10 = USP10 (UniProt Q14694)
USP10, sequence (Q14694 whole entry): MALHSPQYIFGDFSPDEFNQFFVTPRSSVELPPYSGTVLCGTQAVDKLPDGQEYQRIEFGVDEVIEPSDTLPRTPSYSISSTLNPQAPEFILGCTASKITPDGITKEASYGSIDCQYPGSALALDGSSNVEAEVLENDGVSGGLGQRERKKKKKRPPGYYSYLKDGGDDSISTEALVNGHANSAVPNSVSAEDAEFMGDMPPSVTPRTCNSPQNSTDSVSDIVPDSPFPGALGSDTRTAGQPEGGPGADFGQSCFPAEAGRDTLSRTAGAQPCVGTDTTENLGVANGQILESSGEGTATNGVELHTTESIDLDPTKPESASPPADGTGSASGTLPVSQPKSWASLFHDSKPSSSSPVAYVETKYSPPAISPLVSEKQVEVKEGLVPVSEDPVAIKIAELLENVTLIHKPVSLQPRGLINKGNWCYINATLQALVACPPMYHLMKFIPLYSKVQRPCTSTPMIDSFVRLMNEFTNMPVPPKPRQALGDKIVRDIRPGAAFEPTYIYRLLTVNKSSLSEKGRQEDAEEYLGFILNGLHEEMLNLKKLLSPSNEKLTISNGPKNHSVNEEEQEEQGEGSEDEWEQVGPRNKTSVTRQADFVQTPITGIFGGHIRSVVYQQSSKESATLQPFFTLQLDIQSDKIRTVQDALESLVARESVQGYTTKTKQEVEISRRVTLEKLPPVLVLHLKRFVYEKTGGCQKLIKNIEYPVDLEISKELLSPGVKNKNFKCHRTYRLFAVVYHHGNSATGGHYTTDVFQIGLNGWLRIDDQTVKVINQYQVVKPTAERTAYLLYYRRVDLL
Outline: as §1

USP15 = target: T6, USP15 (UniProt Q9Y4E8)
T6 sequence (whole entry): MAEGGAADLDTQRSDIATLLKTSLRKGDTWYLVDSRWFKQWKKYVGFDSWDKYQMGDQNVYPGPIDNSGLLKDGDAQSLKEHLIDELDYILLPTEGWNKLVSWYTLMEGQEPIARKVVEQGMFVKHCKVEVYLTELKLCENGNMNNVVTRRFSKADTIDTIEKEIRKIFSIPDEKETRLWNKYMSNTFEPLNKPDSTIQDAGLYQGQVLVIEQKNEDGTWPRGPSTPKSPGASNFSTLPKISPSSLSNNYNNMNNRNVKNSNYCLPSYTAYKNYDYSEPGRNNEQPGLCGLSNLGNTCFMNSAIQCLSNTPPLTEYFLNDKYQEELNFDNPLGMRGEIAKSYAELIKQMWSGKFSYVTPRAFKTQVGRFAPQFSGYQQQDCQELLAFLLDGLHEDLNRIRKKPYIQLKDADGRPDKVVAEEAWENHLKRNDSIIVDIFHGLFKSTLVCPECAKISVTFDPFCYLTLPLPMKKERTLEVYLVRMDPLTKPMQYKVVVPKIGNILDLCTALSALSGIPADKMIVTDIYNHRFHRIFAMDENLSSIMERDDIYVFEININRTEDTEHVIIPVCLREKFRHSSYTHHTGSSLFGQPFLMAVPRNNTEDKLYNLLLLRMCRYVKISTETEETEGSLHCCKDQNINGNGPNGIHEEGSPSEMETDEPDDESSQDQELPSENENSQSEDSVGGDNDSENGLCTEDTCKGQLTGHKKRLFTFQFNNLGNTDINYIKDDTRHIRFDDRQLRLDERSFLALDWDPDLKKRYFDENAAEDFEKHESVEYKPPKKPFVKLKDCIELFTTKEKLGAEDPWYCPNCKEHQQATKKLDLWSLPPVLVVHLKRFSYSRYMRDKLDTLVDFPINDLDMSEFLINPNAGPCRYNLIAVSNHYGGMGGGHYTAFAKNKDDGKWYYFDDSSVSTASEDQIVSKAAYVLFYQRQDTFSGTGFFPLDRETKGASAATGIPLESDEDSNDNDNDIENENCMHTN
Outline: as §1

USP16 = USP16 (UniProt Q9Y5T5)
USP16, sequence (Q9Y5T5 whole entry, looked up): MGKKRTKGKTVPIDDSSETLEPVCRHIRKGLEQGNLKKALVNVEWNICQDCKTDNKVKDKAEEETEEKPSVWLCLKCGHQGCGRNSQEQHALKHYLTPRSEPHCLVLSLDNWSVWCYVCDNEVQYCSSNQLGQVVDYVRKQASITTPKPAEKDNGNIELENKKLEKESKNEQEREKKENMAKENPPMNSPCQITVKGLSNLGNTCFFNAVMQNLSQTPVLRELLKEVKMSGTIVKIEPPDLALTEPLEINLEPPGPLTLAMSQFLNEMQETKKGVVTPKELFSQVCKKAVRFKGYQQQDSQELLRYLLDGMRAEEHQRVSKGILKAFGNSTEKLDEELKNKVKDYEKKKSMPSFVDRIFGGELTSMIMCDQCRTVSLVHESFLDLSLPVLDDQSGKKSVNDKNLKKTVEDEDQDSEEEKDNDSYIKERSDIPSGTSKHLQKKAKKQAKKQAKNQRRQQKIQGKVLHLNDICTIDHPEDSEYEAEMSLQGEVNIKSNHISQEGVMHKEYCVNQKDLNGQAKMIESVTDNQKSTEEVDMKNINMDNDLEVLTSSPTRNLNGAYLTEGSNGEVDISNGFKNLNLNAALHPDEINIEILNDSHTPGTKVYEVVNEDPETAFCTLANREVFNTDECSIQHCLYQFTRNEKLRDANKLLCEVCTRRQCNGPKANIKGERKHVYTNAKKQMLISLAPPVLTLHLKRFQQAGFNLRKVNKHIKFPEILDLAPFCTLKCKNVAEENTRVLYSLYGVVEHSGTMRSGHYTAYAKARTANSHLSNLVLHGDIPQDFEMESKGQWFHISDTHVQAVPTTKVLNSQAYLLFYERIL
Outline: as §1

Measured: log2 ratio of Biotin-Ahx-Ub-VS probe labelling

Cc1n[nH]c2c1CN(C(=O)CCl)CC2
active: OTUD7B -1.53
inactive: OTUD6B -0.715 | PRPF8 0.0355 | PSMD7 -0.368 | UCHL1 -1.15 | UCHL3 -0.699 | UCHL5 -0.886 | USP10 -0.519 | USP15 -0.982 | USP16 -0.207

From the supplement of paper PMC11732987, “Enantioselective OTUD7B fragment discovery through chemoproteomics screening and high-throughput optimisation” (Communications Chemistry, 2025)
